Assay outcomes deposited in PubChem BioAssay by The Scripps Research Institute Molecular Screening Center.
Rows were chosen to be rich in hits. Some 2.2% of all compounds tested hit in one or more screens of this group.
HTR5A ag – activates human HTR5A in OPRM1-OPRD1 agonist counter-screen | activation, % at 9.3 µM | hit rate 0.61% among 340,000 | HTR5A agonist assay, luminescence, cell-based | P47898; in the data active = activation mostly above about 9.5%, no sharp cut-off; inactive = mostly below about 7.6%;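 note: 0% = cells with vehicle only and 100% = reference agonist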
sPLA2-III inh – Inhibits HGIII-sPLA2 liposome hydrolysis, primary screen | Q9NZ20 | QFRET BODIPY PC-A2 liposome hydrolysis, fluorescence | inhibition, % at 12.2 µM | hit rate 0.56% among 370,000 | AID 743126;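 active = inhibition above mean plus 3 SD of compounds lying within the high and low control bounds, cut at about 19% in these data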;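 note: 0% = median of test compound wells and 100% = no enzyme DMSO wells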
OPRM1-OPRD1 inv – inverse agonist of human OPRM1-OPRD1 heterodimerization. cell-based MOR-DOR heterodimer luminescence, inverse agonism. P35372+P41143. inhibition, % at 9.3 µM. hit rate 0.21% among 340,000; in the data active = inhibition above about 22%, passing the limit was not always enough;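 note: 0% = cells with DMSO and 100% = wells without cells with DMSO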
HTR2A ag – activates the mouse 5-HT2A serotonin receptor | P35363 | hit rate 0.66% among 360,000 | activation, % at 7.6 µM | CHO-K1 mHTR2A beta-arrestin complementation, luminescence; percent of 30 µM serotonin response | AID 624169;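 active = activation above a run cutoff, the mean activation of all tested compounds plus 3 SD, cut at about 14% in these data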;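 note: 0% = plate median of compound wells and 100% = 30 µM serotonin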
OPRM1-OPRD1 ag – OPRM1-OPRD1 heterodimerization agonism | cells, luminescence | P35372+P41143 | activation, % at 9.3 µM | AID 504326 | hit rate 0.3% among 340,000; in the data active = activation above about 18%;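 note: 0% = vehicle-treated cells and 100% = reference agonist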
HTR5A inv ag – HTR5A inverse agonism, opioid heterodimer counter-screen. HTR5A cell line, luminescence. hit rate 0.083% among 340,000. AID 504634. inhibition, % at 9.3 µM. P47898; in the data active = inhibition mostly above about 23%, no sharp cut-off; inactive = mostly below about 18%;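 note: 0% = cells with DMSO and 100% = no-cell wells with DMSO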
hGIII sPLA2 conf – human GIII-sPLA2 inhibition, confirmation; recombinant hGIII-sPLA2, BODIPY PC-A2 QFRET fluorescence; shares compounds with sPLA2-III inh; AID 743280; hit rate 34% among 2,000; inhibition, % at 12.2 µM;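 active = mean inhibition across triplicates above the hit cutoff set in the earlier primary screen, cut at about 19% in these data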;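 note: 0% = enzyme with DMSO and 100% = DMSO wells lacking enzyme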
BODIPY interf – optically interferes with 535nm fluorescence in sPLA2 counter-screen; shares compounds with sPLA2-III inh; BODIPY FL product fluorescence interference, QFRET; inhibition, % at 12.2 µM; hit rate 8.5% among 2,000; AID 743282;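 active = average inhibition above the solvent-only control mean plus 3 SD, cut at about 6% in these data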;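 note: 0% = DMSO with substrate plus product and 100% = DMSO with substrate alone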
BODIPY interf DR – counter-screen for HGIII-sPLA2 inhibitors: 535nm fluorescence interference, dose response; shares compounds with sPLA2-III inh; BODIPY FL product fluorescence interference, cell-free; IC50, µM; 240 tested, under 10 active; AID 743455;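 active = IC50 at or below 10 µM; inactive = IC50 above 10 µM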
Active calls of the source: *; . = not tested or not shown.

SMILES	HTR5A ag	sPLA2-III inh	OPRM1-OPRD1 inv	HTR2A ag	OPRM1-OPRD1 ag	HTR5A inv ag	hGIII sPLA2 conf	BODIPY interf	others
COc1ccc(CCC(=O)NNC(=S)Nc2cccc(C(C)=O)c2)cc1	-1	20*	16	9	-3	3	28*	1	BODIPY interf DR=>122
O=[N+]([O-])c1ccccc1/C=N/n1c(C2CCCCC2)n[nH]c1=S	4	20*	-41	-4	7	-20	28*	5	BODIPY interf DR=>122
O=C(NNC(=S)Nc1cccc(Cl)c1)c1ccccc1OC(F)F	-3	25*	26	5	-5	8	43*	2	BODIPY interf DR=>122
CCOc1ccc(C(Nc2cccnc2)c2cc(Cl)c3cccnc3c2O)cc1 (stereo not given)	5	24*	-41	-15	7	-12	16	3
CCCCn1c(N)c(N(CCOC)C(=O)C2CCN(S(=O)(=O)c3ccc(C)cc3)CC2)c(=O)[nH]c1=O	-2	22*	9	6	-2	3	4	-14
COc1ccc2ccccc2c1CN1CCN(C(=O)c2ccccc2)CC1	0	-5	-9	-3	2	0	.	.
CCCCCCCC(=O)NNC(=O)c1ccc([N+](=O)[O-])cc1	0	-15	9	0	-2	-6	.	.
O=C(NCc1ccco1)C1CCCN(S(=O)(=O)c2cccs2)C1 (stereo not given)	.	-1	.	.	.	.	.	.
O=C(NCCc1c[nH]c2ccccc12)OCc1cn(Cc2ccc(F)cc2F)nn1	.	-70	.	.	.	.	.	.
COc1ccc2c(=O)cc(-c3cccnc3)oc2c1OC	3	20*	7	-12	-1	-11	-1	-6
CCC(=O)N(CC(=O)Nc1sc(C)c(C)c1C(N)=O)C1CCCCC1	-1	19*	7	-2	-1	-19	-4	-3
CC1(C(=O)NS(=O)(=O)c2ccc(C#N)cc2)CCN1C(=O)Cc1ccsc1 (stereo not given)	.	2	.	-1	.	.	.	.
CC(C)(C)C(=O)C[n+]1ccc(C(N)=O)cc1	-7	26*	4	-1	-1	17	0	-3
COc1ccc(NC(=O)NNC(=O)c2ccc3ccccc3c2O)c(OC)c1	1	32*	13	2	-2	20	34*	5	BODIPY interf DR=>122
CCCCC(=O)Nc1ccc(C(=O)NNC(=S)NC(=O)c2ccco2)cc1	-5	20*	12	-2	-2	20	24*	-13
CCN(CC)C(=O)C1=C(C)N(CCCOC)C(=O)C(CC(=O)NCc2ccco2)C1 (stereo not given)	.	7	.	4	.	.	.	.
CC(=O)NCc1ccc(OCCCN2CCC(C(O)(c3ccccc3)c3ccccc3)CC2)cc1	.	-16	.	.	.	.	.	.
Cc1ccc(NC(=S)NCc2ccc3c(c2)OCO3)cc1	12	8	9	-1	-2	-32	.	.
O=C(Cn1c(-c2cncs2)nc2ccccc21)NC1CCCCC1	.	11	.	.	.	.	.	.
CCCCNS(=O)(=O)CC1NCCc2ccccc21 (stereo not given)	.	7	.	.	.	.	.	.
COc1cc(CN(C(=S)NCC(=O)NC2CCCC2)C2CCCC2)cc(OC)c1OC	5	23*	22	1	-4	9	3	-15
CCN(CC)c1ccc(/C=N/N2CCN(Cc3cccc4ccccc34)CC2)c(O)c1	2	-3	0	-1	0	-4	.	.
S=C(Nc1ccccc1)OC1CCC12CCC(c1ccccc1)CC2 (stereo not given)	.	3	.	.	.	.	.	.
O=C(O)CCN1C(=O)/C(=C/c2ccc(F)cc2F)SC1=S	.	-6	.	.	.	.	.	.
CCOC(=O)C1(C)CCN1C(=O)Cc1ccc(OC)cc1 (stereo not given)	.	25*	.	0	.	.	7	-4
